Reference: PubChem BioAssay AID1463 (National Center for Advancing Translational Sciences (NCATS), 2008)
“And” between values parts separate entries of the source, which are not always exact repeats. Equal values may be shown once. Hit rate of the full screen: of about 280,000 compounds, about 2,600 (0.93%) were called active. Inconclusive results (about 8%) are left out. The call rests on the fitted dose curve; in most records, active means well fitted curve in the direction sought with a large enough effect; inconclusive means small, poorly fitted or top-dose-only effect; inactive means flat fitted curve, though single readings scatter. Shown is part of a subset that was picked to be rich in actives.

Experiment: Counterscreen qHTS for Inhibitors of Tau Fibril Formation, Fluorescence Polarization; further: nearly all actives have a fitted effect of over 55% in size
Conditions: tau K18 P301L (four-repeat tau fragment) Alexa594 fluorescence, heparin fibrillization; series mostly up to 57.7 µM; activity change, negative = decrease: at the top concentration
From the text: NIH Molecular Libraries Probe Production Network [MLPCN]
NIH Chemical Genomics Center [NCGC]
Assay Provider: Carlo Ballatore, University of Pennsylvania
The microtubule-associated protein tau is an abundant protein in the axons of neurons that stabilizes microtubules. With its ability to modulate microtubule dynamics, tau contributes directly or indirectly, to key structural and regulatory cellular functions. Particularly important is the influence tau exerts on axonal transport, which allows signaling molecules, trophic factors and other essential cellular constituents to travel along the axons. Under pathological conditions, tau becomes sequestered into insoluble aggregates called neurofibrillary tangles. This phenomenon is believed to have pathological consequences by promoting axonal transport deficits that ultimately lead to synaptic dysfunction and neuronal loss. To identify inhibitors of tau aggregation, a heparin-induced tau fibril formation assay was used that employed a recombinantly expressed fragment of tau, K18 (Q242-E372), bearing a P301L mutation (Gustke et al. 1994; Hong et al. 1998). […] Total fluorescence (555 nm excitation and 632 nm emission) was measured to identify fluorescent or absorbent compounds at this wavelength. Such compounds may be artifacts that interfere with the Alexa 594 Tau fluorescence polarization assay.
Gustke, N., B. Trinczek, et al. (1994). "Domains of tau protein and interactions with microtubules." Biochemistry 33(32): 9511-22.
Hong, M., V. Zhukareva, et al. (1998).
Li, W. and V. M. Lee (2006). "Characterization of two VQIXXK motifs for tau fibrillization in vitro." Biochemistry 45(51): 15692-701.
von Bergen, M., S. Barghorn, et al. (2001). "Mutations of tau protein in frontotemporal dementia promote aggregation of paired helical filaments by enhancing local beta-structure." J Biol Chem 276(51): 48165-74.
NCGC Assay Protocol Summary:
For screening, 2 uL/well human K18 P301L (15 uM unlabeled and 0.24 uM Alexa 594-labeled tau final concentrations) in reagent buffer (100 mM sodium acetate pH 7) was dispensed into black solid 1536-well plates (Grenier) using a solenoid-based dispenser. Following transfer of 23 nL compound or DMSO vehicle by a pin tool, 2 uL/well heparin (20 uM final concentration) in reagent buffer was added and the plate centrifuged 15 s at 1000 RPM. Plates were incubated 6 hr at 37 C and then 1 uL/well ThT (30 uM final concentration) was added. After a 1 hr ambient incubation, the plates were read by an Envision (Perkin Elmer) to monitor Alexa 594 FP (555 nm excitation and 632 nm emission).
Keywords: NIH Roadmap, MLPCN, MLI, MLSMR, NCGC, qHTS, tau, tauopathies, Alzheimer's disease, fibril, neurodegeneration, aggregation
On the % scale 0 is the no-effect control and ±100 the full control effect; potency means the concentration at half of the fitted maximal effect; tags describe the fitted curve by direction and shape or compound fluorescence and quenching.

Compound	activity change, negative = decrease	Potency
Cc1cc(C)cc(Nc2ncnc3onc(-c4ccc(F)cc4)c23)c1	-27.8% (inactive)	
Cc1cc(C)cc(NC(c2nnc(-c3cccc(F)c3)o2)c2ccc(F)cc2Cl)c1 (stereo not drawn)	-16.8% (inactive)	
COc1ccc(CCNC(=O)c2nn(C)c3c2CSc2ccccc2-3)cc1OC		10 µM [quencher] (active)
O=C(Nc1cccc(C(F)(F)F)c1)c1cnccn1	-1.32% (inactive)	
COc1cccc(-c2nc(Nc3ccncc3)c3ccccc3n2)c1		10 µM [quencher] (active)
CC[C@@H]1Cc2cc(O)ccc2C2=C1c1ccc(O)cc1C[C@H]2CC		5.01 µM [quencher] (active) and 10 µM [quencher] (active)
CC(NC(=O)c1cc(Sc2ccc(F)cc2F)nc2ccccc12)c1ccccc1 (stereo not drawn)	-10.4% (inactive)	
COc1ccc(NS(=O)(=O)c2cc(NC(=O)CC(=O)c3ccc([N+](=O)[O-])cc3)ccc2C)cc1		7.94 µM [quencher] (active)
COC(=O)c1sccc1S(=O)(=O)N(CC(=O)Nc1ccc(C)c(F)c1)c1ccc(C)c(C)c1	-26.5% (inactive)	
Cc1ccc2nc(/C(C#N)=C/c3ccc(-c4ccc(C(=O)OC(C)C)cc4)o3)[nH]c2c1	-26.4% (inactive)	
O=C(Nc1ccc(S(=O)(=O)N2CCC(c3nc4ccccc4s3)CC2)cc1)c1ccccc1F	2.89% (inactive)	
COc1ccc(Br)cc1C1CC(=O)Nc2c1c(C)nn2-c1nc(C)cc(C)n1 (stereo not drawn)	2.83% (inactive)	
Cc1cccc(NC(=O)CSc2ncc(-c3ccccc3)[nH]2)c1C	-24.1% (inactive)	
COc1ccc(Nc2ncc(C(=O)Nc3cc(C)ccc3OC)c3ccccc23)cc1		3.55 µM [quencher] (active)
CC(C)(C)c1ccc(C(=O)NCCC(=O)NCc2ccco2)cc1		14.1 µM [quencher] (active)
CCCN(CCC)S(=O)(=O)c1ccc(C(=O)Nc2sc3c(c2C(=O)OC)CCN(CC)C3)cc1	-6.21% (inactive)	
O=C(O)c1ccc2c(c1)N(Cc1ccc(F)cc1)C(=O)c1ccccc1S2=O (stereo not drawn)	0.615% (inactive)	
CCCc1cc(-c2nc(-c3ccc(C)cc3)cs2)ccn1	-4.64% (inactive)	
O=C(Nc1ccccc1F)C(c1ccccc1)N1Cc2ccccc2C1=O (stereo not drawn)	-6.79% (inactive)	
O=C1CCN(C(=S)NCCc2ccccc2)CC1	2.95% (inactive)	
COc1ccc2[nH]c3c(c2c1)CCN(C(=O)CCC1CCCC1)C3c1ccc(F)cc1 (stereo not drawn)	-21.7% (inactive)	
CCN1/C(=C/c2ccc3ccc(C)cc3[n+]2CC)Sc2ccccc21	-15.8% (inactive)	
COc1ccc(CCNC(=O)C(=O)NCC(c2ccco2)S(=O)(=O)c2cccs2)cc1OC (stereo not drawn)	-16.5% (inactive)	
COc1ccc(C)cc1-n1c(-c2ccc(C)cc2)cc2c1CC(C)(C)CC2=O	-12.5% (inactive)	

Compound	activity change, negative = decrease	Potency
O=c1oc2ccccc2cc1-c1csc(Nc2ccc(O)cc2)n1		14.1 µM [quencher] (active)
S=C(NCCc1ccccc1)N1CCCCC1	-5.45% (inactive)	
O=C(Nc1nc(-c2ccc(-c3ccccc3)cc2)cs1)c1cnccn1	-17.8% (inactive)	
Cn1c(=O)c2c(nc(SCC(=O)Nc3ccc(F)cc3)n2Cc2ccccc2)n(C)c1=O	-23.1% (inactive)	
CC(C)(C)c1ccc(C(=O)NCC(c2ccc(Cl)cc2)N2CCOCC2)cc1 (stereo not drawn)	-15% (inactive)	
Cc1ccc(Nc2c3c(nc4ccccc24)CCC3)cc1	-9.23% (inactive)	
Cc1ccc(C)c(N2CCN(C(=O)C3CCC(CNS(=O)(=O)c4cccs4)CC3)CC2)c1 (stereo not drawn)	-20% (inactive)	
COc1ccc(Cl)cc1N(C)C(=O)c1cc2c(=O)oc3ccc(C)cc3c2s1	-17% (inactive)	
COC(=O)CSc1nccc(-c2cccs2)n1	0.872% (inactive)	
Cc1ccc(-n2ncc(C(=O)N(C)Cc3ccccc3)c2-n2cccc2)cc1	-3.21% (inactive)	
Cc1ccc(C)c2sc(NC(=O)c3ccc(S(=O)(=O)N4CCCC4)cc3)nc12	-21.1% (inactive)	
CCOc1ccccc1CNC(=O)c1cnc2c(-c3ccc(OCC)c(OCC)c3)c(C)nn2c1C	-23.8% (inactive)	
O=C(CCCN1C(=O)/C(=C/c2ccccc2)SC1=S)Nc1ccc(O)cc1		25.1 µM [quencher] (active)
Cc1cccc(C2CC(=O)Oc3c2c(=O)n(C)c2ccccc32)c1 (stereo not drawn)	-11.1% (inactive)	
Cc1ccc(C2c3[nH]c4ccccc4c3CCN2C(=O)c2cccc(C)c2)cc1 (stereo not drawn)	-15.6% (inactive)	
O=C(Nc1cccc(Cl)c1)OCc1ccccn1	-16.9% (inactive)	
Cc1cccc(NC(=O)c2ccc(F)c(S(=O)(=O)N(C)C3CCCCC3)c2)c1	-29.8% (inactive)	
NS(=O)(=O)c1ccc(Nc2nc(-c3ccccc3)cs2)cc1		15.8 µM [quencher] (active)
COc1ccc(NC(=O)NC(C)c2c(-n3cccc3)sc(C)c2C)cc1OC (stereo not drawn)		15.8 µM [quencher] (active)
O=C(NCCc1c[nH]c2ccccc12)C(=O)NCC1CCCO1 (stereo not drawn)	0.306% (inactive)	
COc1ccc2[nH]cc(CCNc3ncnc4ccc(-c5ccccc5CN(C)C)cc34)c2c1	-18.8% (inactive)	
CCOc1ccccc1CNC(=O)Nc1cn(CC(C)C)c(=O)c2ccccc12	-18.9% (inactive)	
CC1=Nc2cc(C(=O)NCc3ccc(C)cc3)ccc2Sc2ccc(Cl)cc21	-15.9% (inactive)	
COc1ccccc1Cc1nc2ccccc2nc1SCC(=O)N1CCCc2ccccc21	-9.37% (inactive)	
